“And” between values parts separate entries of the source, which are not always exact repeats. Equal entries are not always repeated. Where a structure was tested more than once in an assay, its records may differ in their call. The source made the active and inactive calls. Entries that show only a call come without a potency. Unless noted, calls follow the shape of the dose curve; as a rule, active = well fitted curve in the direction sought with a large enough effect in the repeat runs; inconclusive = weak or mixed curves; inactive = no such curve, though single readings can be large; an effect the other way counts as inactive or inconclusive.
Assays:
[1] = qHTS assay to identify small molecule antagonists of the thyroid receptor (TR) signaling pathway (AID 743065); also: potency is read from the fitted curve at half-maximal effect; nearly all actives have a fitted effect of over 55% in size
Method in brief: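 Antagonism measured as loss of luciferase signal in GH3 cells stably carrying a TRE-luciferase reporter, co-treated with compound and T3 (1 nM final) for 23.5 h at 37 C. Viability was read in the same well by CellTiter-Fluor.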

[2] = qHTS assay to identify small molecule antagonists of the estrogen receptor alpha (ER-alpha) signaling pathway - cell viability counter screen (AID 743074; calls by dose curve;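 also: HEK293 cells carrying ER-alpha-UAS-bla reporter stimulated with 17beta-estradiol; nearly all actives have a fitted effect of over 45% in size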; also: potency is read from the fitted curve at half-maximal effect)
[3] = molecular target: Estrogen receptor (Homo sapiens) (UniProt P03372); experiment: qHTS assay to identify small molecule agonists of the estrogen receptor alpha (ER-alpha) signaling pathway (AID 743075; calls by dose curve;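 also: HEK293 GripTite cells with ER-alpha and UAS-driven beta-lactamase reporter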; also: potency is read from the fitted curve at half-maximal effect)
Estrogen receptor (Homo sapiens), sequence (P03372 whole entry, looked up): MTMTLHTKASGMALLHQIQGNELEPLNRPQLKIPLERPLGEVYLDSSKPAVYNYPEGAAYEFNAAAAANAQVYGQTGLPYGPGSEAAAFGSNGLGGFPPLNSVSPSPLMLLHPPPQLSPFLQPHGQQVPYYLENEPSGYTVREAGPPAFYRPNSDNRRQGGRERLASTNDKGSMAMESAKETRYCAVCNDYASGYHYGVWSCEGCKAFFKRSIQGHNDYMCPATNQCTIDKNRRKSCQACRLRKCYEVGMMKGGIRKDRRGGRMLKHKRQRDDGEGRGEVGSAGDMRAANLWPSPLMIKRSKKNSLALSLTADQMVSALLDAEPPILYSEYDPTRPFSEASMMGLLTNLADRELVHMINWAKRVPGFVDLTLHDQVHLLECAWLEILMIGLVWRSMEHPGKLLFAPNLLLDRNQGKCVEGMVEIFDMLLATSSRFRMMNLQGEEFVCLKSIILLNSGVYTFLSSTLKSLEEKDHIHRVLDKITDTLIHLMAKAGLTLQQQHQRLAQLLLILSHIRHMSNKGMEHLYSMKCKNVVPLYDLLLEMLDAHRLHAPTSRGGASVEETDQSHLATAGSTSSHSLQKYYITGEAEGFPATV

[4] = qHTS assay to identify small molecule antagonists of the estrogen receptor alpha (ER-alpha) signaling pathway using the BG1 cell line (AID 743080; calls by dose curve;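 also: BG1 cells stimulated with 17beta-estradiol alongside compound; nearly all actives have a fitted effect of over 25% in size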; also: potency is read from the fitted curve at half-maximal effect)
Method in brief: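 Endogenous full-length ER-alpha in BG1-Luc-4E2 cells drives a stably integrated 4×ERE luciferase gene; compounds were tested against 17beta-estradiol over 21.5 h, with luminescence and multiplexed viability fluorescence recorded.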

[5] = qHTS assay to identify small molecule antagonists of the estrogen receptor alpha (ER-alpha) signaling pathway using the BG1 cell line - cell viability counter screen (AID 743081);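 also: compound given together with 17beta-estradiol as the ER stimulus; series mostly up to about 70 µM; nearly all actives have a fitted effect of over 45% in size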
Aromatase (Homo sapiens) = Aromatase (Homo sapiens) (UniProt P11511); experiment: qHTS assay to identify aromatase inhibitors (AID 743083); also: nearly all actives have a fitted effect of over 55% in size; also: potency is read from the fitted curve at half-maximal effect
Aromatase (Homo sapiens), sequence (P11511 whole entry, looked up): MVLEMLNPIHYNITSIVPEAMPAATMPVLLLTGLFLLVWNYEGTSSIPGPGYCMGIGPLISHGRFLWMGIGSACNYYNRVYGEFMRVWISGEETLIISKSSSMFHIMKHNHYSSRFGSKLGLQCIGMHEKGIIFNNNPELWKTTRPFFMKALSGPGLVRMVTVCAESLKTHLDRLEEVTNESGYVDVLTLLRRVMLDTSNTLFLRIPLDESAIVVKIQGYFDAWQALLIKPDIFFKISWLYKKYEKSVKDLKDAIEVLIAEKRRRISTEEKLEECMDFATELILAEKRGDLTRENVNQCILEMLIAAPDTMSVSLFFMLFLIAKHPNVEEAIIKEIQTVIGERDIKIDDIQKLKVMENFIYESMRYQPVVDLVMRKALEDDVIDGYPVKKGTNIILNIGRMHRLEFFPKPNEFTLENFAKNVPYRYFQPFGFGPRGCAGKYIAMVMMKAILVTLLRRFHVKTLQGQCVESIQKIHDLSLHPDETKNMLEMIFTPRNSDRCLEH

[6] = qHTS assay to identify small molecule that activate the aryl hydrocarbon receptor (AhR) signaling pathway - cell viability counter screen (AID 743086); also: nearly all actives have a fitted effect of over 45% in size; also: potency is read from the fitted curve at half-maximal effect
Method in brief: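 Cytotoxicity counter screen: CellTiter-Fluor signal (30 min, 37 C) in 4000 HepG2 cells/well carrying the DRE-luciferase reporter, following 24 h compound exposure at 37 C.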

[7] = molecular target: Peroxisome proliferator-activated receptor gamma (Homo sapiens) (UniProt P37231); experiment: qHTS assay to identify small molecule agonists of the peroxisome proliferator-activated receptor gamma (PPARg) signaling pathway (AID 743094; active = well fitted activation curve with a large enough effect in the signal ratio in the repeat runs, not every such curve was filed as active; inconclusive = weak or mixed curves, or effect the other way; inactive = no such curve, though single readings can be large or run the other way; the % refers to the signal ratio)
Peroxisome proliferator-activated receptor gamma (Homo sapiens), sequence (P37231 whole entry, looked up): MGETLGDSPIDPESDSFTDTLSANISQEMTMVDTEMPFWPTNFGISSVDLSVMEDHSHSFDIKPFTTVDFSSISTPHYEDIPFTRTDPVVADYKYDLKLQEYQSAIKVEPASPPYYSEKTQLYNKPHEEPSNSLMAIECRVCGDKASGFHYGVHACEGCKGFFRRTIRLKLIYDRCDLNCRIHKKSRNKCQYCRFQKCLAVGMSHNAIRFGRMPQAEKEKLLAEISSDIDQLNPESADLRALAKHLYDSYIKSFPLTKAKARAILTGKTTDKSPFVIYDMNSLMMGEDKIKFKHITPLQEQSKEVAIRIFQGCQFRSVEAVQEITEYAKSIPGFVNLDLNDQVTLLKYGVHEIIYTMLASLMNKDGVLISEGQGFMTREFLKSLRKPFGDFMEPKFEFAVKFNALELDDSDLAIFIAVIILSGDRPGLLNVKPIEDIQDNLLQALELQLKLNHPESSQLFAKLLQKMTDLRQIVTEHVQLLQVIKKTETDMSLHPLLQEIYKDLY
Method in brief: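 Reporter activation was scored by fluorescence of cleaved LiveBLAzer B/G substrate (1 h, room temperature) in PPARg-bla HEK293H cells previously treated 17 h at 37C with DMSO-dissolved compounds.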

[8] = qHTS assay to identify small molecule antagonists of the peroxisome proliferator-activated receptor gamma (PPARg) signaling pathway - cell viability counter screen (AID 743194); conditions: Potency: co-treated with 50 nM rosiglitazone unless noted; also: nearly all actives have a fitted effect of over 55% in size; also: potency is read from the fitted curve at half-maximal effect
Method in brief: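 Viability was measured as CellTiter-Glo luminescence in GeneBLAzer PPARg UAS-bla HEK293H cells. These cells had been exposed 17 h at 37 C to compounds together with rosiglitazone at 50 nM final, with the beta-lactamase readout taken in the same wells.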

[9] = qHTS assay for small molecule agonists of the antioxidant response element (ARE) signaling pathway (AID 743202; active = well fitted activation curve with a large enough effect in the signal ratio in the repeat runs, not every such curve was filed as active; inconclusive = weak or mixed curves, or effect the other way; inactive = no such curve, though single readings can be large or run the other way; the % refers to the signal ratio; also: potency is read from the fitted curve at half-maximal effect)
Method in brief: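 After 16 hours of compound treatment at 37 C, HepG2 cells with a stably integrated ARE-driven beta-lactamase reporter were loaded 2 hours at room temperature with LiveBLAzer B/G FRET substrate and fluorescence intensity measured.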

[10] = qHTS assay to identify small molecule agonists of the peroxisome proliferator-activated receptor delta (PPARd) signaling pathway - cell viability counter screen (AID 743211); also: nearly all actives have a fitted effect of over 55% in size; also: potency is read from the fitted curve at half-maximal effect
Method in brief: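 In the same wells used for beta-lactamase reporter measurement, cytotoxicity is scored by CellTiter-Glo. HEK293H PPARd-bla cells receive compound for 17 h at 37C following a 5 h settling period.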

[11] = qHTS assay to identify aromatase inhibitors - cell viability counter screen (AID 743084); also: potency is read from the fitted curve at half-maximal effect
[12] = qHTS assay for small molecule activators of the heat shock response signaling pathway - cell viability counter screen (AID 743209); also: nearly all actives have a fitted effect of over 50% in size; also: potency is read from the fitted curve at half-maximal effect
Method in brief: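 Viability of HSE-bla HeLa cells is measured with CellTiter-Glo in the wells already used for the reporter read. Compound exposure lasts 5 h at 37 C, and luminescence is read after 30 min at room temperature.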

[13] = molecular target: Aryl hydrocarbon receptor (Homo sapiens) (UniProt P35869); experiment: qHTS assay to identify small molecule that activate the aryl hydrocarbon receptor (AhR) signaling pathway (AID 743085); also: nearly all actives have a fitted effect of over 15% in size; also: potency is read from the fitted curve at half-maximal effect;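 as to activation: HG2L7.5c1 human HepG2 liver cells with stably integrated DRE-driven firefly reporter; series mostly up to about 70 µM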
Aryl hydrocarbon receptor (Homo sapiens), sequence (P35869 whole entry, looked up): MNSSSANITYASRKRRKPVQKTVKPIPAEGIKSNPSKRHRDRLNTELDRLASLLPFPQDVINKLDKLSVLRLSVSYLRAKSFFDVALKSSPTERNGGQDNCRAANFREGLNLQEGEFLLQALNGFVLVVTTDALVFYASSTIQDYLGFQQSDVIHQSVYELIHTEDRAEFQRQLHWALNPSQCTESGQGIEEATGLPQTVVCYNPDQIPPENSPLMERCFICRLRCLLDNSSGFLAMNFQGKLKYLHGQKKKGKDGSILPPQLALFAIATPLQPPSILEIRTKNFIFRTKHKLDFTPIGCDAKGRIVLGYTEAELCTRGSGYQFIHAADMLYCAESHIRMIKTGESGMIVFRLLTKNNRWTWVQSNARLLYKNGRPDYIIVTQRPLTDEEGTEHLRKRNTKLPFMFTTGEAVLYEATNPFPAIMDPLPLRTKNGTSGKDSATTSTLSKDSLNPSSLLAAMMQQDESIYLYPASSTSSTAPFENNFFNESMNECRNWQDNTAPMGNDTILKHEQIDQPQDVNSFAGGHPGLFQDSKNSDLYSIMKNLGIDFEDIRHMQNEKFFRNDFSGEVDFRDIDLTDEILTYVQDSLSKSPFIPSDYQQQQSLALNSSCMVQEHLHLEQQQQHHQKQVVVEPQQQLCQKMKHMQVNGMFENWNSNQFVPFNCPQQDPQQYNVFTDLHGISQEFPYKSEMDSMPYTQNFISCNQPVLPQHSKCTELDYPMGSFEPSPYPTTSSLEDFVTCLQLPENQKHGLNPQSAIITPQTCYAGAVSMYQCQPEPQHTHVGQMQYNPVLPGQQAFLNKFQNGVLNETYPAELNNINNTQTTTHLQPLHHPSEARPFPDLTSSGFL
Method in brief: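 Stably transfected human liver carcinoma cells (HG2L7.5c1; 20 DRE-firefly luciferase) were incubated 5 h, dosed, and kept 24 h at 37C. Agonism was scored from increased luciferase luminescence.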

[14] = qHTS assay for small molecule agonists of the antioxidant response element (ARE) signaling pathway - cell viability counter screen (AID 743203; calls by dose curve; also: nearly all actives have a fitted effect of over 55% in size; also: potency is read from the fitted curve at half-maximal effect)
Method in brief: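 Viability counter screen: stably transfected ARE-bla HepG2 line, 16 hrs compound exposure at 37C/5% CO2, ATP-based CellTiter-Glo luminescence measured in the reporter wells.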

[15] = system: thyroid hormone receptor (rat, GH3 cells); experiment: qHTS assay to identify small molecule agonists of the thyroid receptor (TR) signaling pathway (AID 743066; calls by dose curve)
[16] = molecular target: Estrogen receptor (Homo sapiens) (UniProt P03372); experiment: qHTS assay to identify small molecule agonists of the estrogen receptor alpha (ER-alpha) signaling pathway using the BG1 cell line (AID 743079); also: nearly all actives have a fitted effect of over 20% in size; also: potency is read from the fitted curve at half-maximal effect
[17] = qHTS assay for small molecule activators of the heat shock response signaling pathway (AID 743210; active = well fitted activation curve with a large enough effect in the signal ratio in the repeat runs, with a control signal flat, not every such curve was filed as active; inconclusive = weak or mixed curves; the % refers to the signal ratio; also: series mostly up to about 63 µM)
Method in brief: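 Compound exposure lasted 5 h at 37 C in HeLa cells carrying a heat-shock-element-driven beta-lactamase reporter. Read-out: fluorescence intensity after 2.5 h room-temperature loading with LiveBLAzer B/G FRET substrate.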

[18] = molecular target: Estrogen receptor (Homo sapiens) (UniProt P03372); experiment: qHTS assay to identify small molecule antagonists of the estrogen receptor alpha (ER-alpha) signaling pathway (AID 743069; active = well fitted curve in the direction sought with a large enough effect in the signal ratio in the repeat runs, not every such curve was filed as active; inconclusive = weak or mixed curves, or effect the other way; inactive = no such curve, though single readings can be large or run the other way; the % refers to the signal ratio; also: potency is read from the fitted curve at half-maximal effect)
Method in brief: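 Antagonist mode: compounds in DMSO were co-added with 17beta-estradiol to ER-alpha-bla HEK293 cells (2% charcoal-stripped serum) and left 18 h at 37C. Reporter inhibition was measured as FRET fluorescence after 2 h LiveBLAzer substrate at room temperature.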

[19] = molecular target: Peroxisome proliferator-activated receptor gamma (Homo sapiens) (UniProt P37231); experiment: qHTS assay to identify small molecule antagonists of the peroxisome proliferator-activated receptor gamma (PPARg) signaling pathway (AID 743191; calls by dose curve; also: nearly all actives have a fitted effect of over 30% in size; also: potency is read from the fitted curve at half-maximal effect)
Method in brief: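 Beta-lactamase reporter under UAS control in HEK293H PPARg-bla cells; compound treatment 17 h at 37C. Read-out: fluorescence intensity after 1 h room-temperature incubation with LiveBLAzer B/G FRET substrate.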

| Structure (SMILES) | Potency [1] | Potency [2] | Potency [3] | Potency [4] | Potency [5] | Potency (Aromatase (Homo sapiens)) | Potency [6] | Potency [7] | Potency [8] | Potency [9] | Potency [10] | Potency [11] | Potency [12] | Potency [13] | Potency [14] | outcome [15] | Potency [16] | Potency [17] | Potency [18] | Potency [19] |
| --- | --- | --- | --- | --- | --- | --- | --- | --- | --- | --- | --- | --- | --- | --- | --- | --- | --- | --- | --- | --- |
| CCOc1cc(C(C)(C)C)ccc1C1COC(c2c(F)cccc2F)=N1 (stereo unspecified) | 16.6 µM (active) | inactive | inactive | inactive | inactive | 41.6 µM (active) | inactive | inactive | 11.8 µM (active) | 5.88 µM (active) | 29.7 µM (active) |  |  |  |  |  |  |  |  |  |
| O=C(CCl)Nc1ccccc1 | 24.3 µM (active) |  | inactive |  |  | 43.3 µM (active) | 61.1 µM (active) |  | 15.5 µM (active) | 4.33 µM (active) | 49 µM (active) | 27.3 µM (active) | 43.6 µM (active) |  |  |  |  |  |  |  |
| N#CSCSC#N | 1.98 µM (active) and 2.15 µM (active) | inactive |  |  | inactive | 14 µM (active) and 17.1 µM (active) | inactive |  | 27.3 µM (active) |  | 50.1 µM (active) and 43.2 µM (active) | 12.5 µM (active) and 17.1 µM (active) | 19.9 µM (active) and 12.2 µM (active) | inactive | 55.7 µM (active) and 48.1 µM (active) |  |  |  |  |  |
| CC(C)C1CCC(Cc2ccc(Cl)cc2)C1(O)Cn1cncn1 (stereo unspecified) | 34 µM (active) |  | inactive | 67.9 µM (active) |  | 2.41 µM (active) |  |  |  | 15.2 µM (active) | 54.4 µM (active) | 24.1 µM (active) | inactive | inactive |  |  |  |  |  |  |
| O=[N+]([O-])c1ccc2ccc3cccc4ccc1c2c34 |  | inactive | 2.75 µM [fluorescent] (active) |  |  | inactive | inactive |  | inactive |  | inactive | inactive |  | inactive |  | inactive | inactive | inactive |  |  |
| CC(C)OC(=S)S |  | inactive | inactive | inactive | inactive |  | inactive | inactive | inactive |  | inactive | inactive | inactive | inactive |  | inactive |  |  | inactive | inactive |
| c1ccc(Nc2ccc3ccccc3c2)cc1 |  | inactive | inactive |  | inactive | inactive | inactive | inactive | inactive |  | inactive | 54.2 µM (active) | inactive and 54.9 µM (active) |  |  | inactive | 19.2 µM (active) and 9.69 µM (active) | inactive | inactive |  |
| CC(C)Oc1cccc(NC(=O)c2ccccc2C(F)(F)F)c1 |  |  | inactive | inactive |  |  | inactive | inactive |  |  |  | inactive |  | 9.97 µM (active) | inactive | inactive | inactive | inactive | inactive |  |
| CC(=O)/C=C/c1ccc2c(c1)OCO2 |  | inactive | inactive |  | inactive | inactive | inactive | inactive | inactive |  |  |  |  |  |  | inactive | inactive |  |  | 12.4 µM (active) |
| C[C@H]1CC[C@@H]2[C@@H](C)[C@H]3[C@H](C[C@H]4[C@@H]5CC=C6CC(O[C@@H]7O[C@H](CO)[C@H](O)[C@H](O[C@@H]8O[C@H](CO)[C@@H](O)[C@H](O)[C@H]8O)[C@H]7O[C@H]7O[C@@H](C)[C@H](O)[C@@H](O)[C@H]7O)CC[C@]6(C)[C@H]5CC[C@]34C)N2C1 (stereo partly specified) |  | 16.9 µM (active) and inactive |  | 17.8 µM (active) | inactive | 25.1 µM (active) | inactive | inactive | 8.99 µM (active) |  | 1.43 µM (active) | 19.9 µM (active) |  | inactive | 7.94 µM (active) | inactive | inactive |  | inactive |  |
| c1ccc2c(c1)[nH]c1cnccc12 |  | inactive | inactive | inactive | inactive | inactive | inactive | inactive | inactive |  | inactive | inactive | inactive | 54.5 µM (active) | inactive | inactive | inactive |  |  | inactive |
| COc1cccc(C(=O)CCN[C@@H](C)[C@H](O)c2ccccc2)c1 | 10.6 µM (active) | inactive |  |  |  | inactive | inactive | inactive | inactive |  |  | inactive |  | inactive |  |  |  |  |  | inactive |
| Oc1ccc(C(=C(Cl)Cl)c2ccc(O)cc2)cc1 |  |  |  | inactive | inactive | inactive | inactive |  |  | 24.3 µM (active) |  | 48.5 µM (active) | inactive |  |  | inactive | 243 nM (active) |  | 48.9 µM [inconclusive] (active) | 17.3 µM (active) |
| CCN |  | inactive |  | inactive | inactive | inactive | inactive | inactive | inactive | inactive | inactive | inactive |  | inactive |  | inactive |  |  |  | inactive |
| Clc1ccc(CCC(Cn2ccnc2)Sc2c(Cl)cccc2Cl)cc1 (stereo unspecified) |  | inactive |  | inactive | inactive | 12.7 µM (active) | inactive |  |  |  | 29.8 µM (active) | inactive |  |  |  | inactive |  |  |  |  |

From PubChem BioAssay (Tox21)
